Shown are actives, neighbours in structure and some others; about 6.7% of the full set was active somewhere.
Pf Dd2 inh – blocks growth of Plasmodium falciparum Dd2 parasites; activity change, % at 10 µM; P. falciparum Dd2 growth, SYBR Green, 72 h; active compounds read low; 94,000 tested, 2.3% active; in the data active means activity change below about -80%; inconclusive means no clear call, values can overlap the other calls
C diff growth – C. difficile growth inhibition. Clostridium difficile clinical isolate growth, OD600, 24 h; active compounds read low. 86,000 tested, 0.25% active. growth activity, negative = inhibition, % at 16 µg/mL (by protocol);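 active means mean growth activity at or below -80% and every replicate also at or below -80%; inconclusive means mean at or below -80% but some replicate above -80%; inactive means mean growth activity above -80%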
T cruzi growth-1 – T. cruzi proliferation inhibition; inhibition, % at 8.34 µM; T. cruzi beta-gal in NIH3T3, GalScreen luminescence, 90 h; AID 624255; 77,000 tested, 5.9% active;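 active means mean inhibition above about 93%, with at least 55% of replicates each passing it, limit read from the data, passing the limit was not always enough; inconclusive means only one of those two conditions holds; inactive means neither condition holds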
T cruzi growth-2 – Trypanosoma cruzi proliferation inhibition; shares compounds with T cruzi growth-1; T. cruzi beta-gal in NIH3T3, GalScreen luminescence, 90 h; inhibition, % at 8.35 µM; 5,600 tested, 72% active; AID 651739;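 active means mean replicate inhibition above about 95% and at least 55% of replicates individually reaching it, limit read from the data; inconclusive means only one of the two criteria is met; inactive means neither criterion is met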
T cruzi growth-3 – Trypanosoma cruzi proliferation inhibition | 5,600 tested, 21% active | shares compounds with T cruzi growth-1 | AID 651740 | T. cruzi beta-gal in NIH3T3, GalScreen luminescence, 90 h | inhibition, % at 2.09 µM;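 active means mean inhibition above about 95%, with at least 55% of replicates also reaching it, limit read from the data; inconclusive means meets just one of the two conditions; inactive means meets neither condition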
NIH3T3 tox – cytotoxicity in mouse NIH/3T3 fibroblasts. AID 651742. NIH/3T3 viability, CellTiter-Glo ATP luminescence, 90 h. shares compounds with T cruzi growth-1. cytotoxicity (signal decrease), % at 8.35 µM. 5,600 tested, 14% active;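 active means mean signal decrease across replicates above about 35% based on untreated-well scatter, with enough replicates individually passing, limit read from the data; inconclusive means no rule stated though some were filed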
3T3 cytotox 2 – kills mouse NIH/3T3 fibroblasts | shares compounds with T cruzi growth-1 | NIH/3T3 viability, CellTiter-Glo ATP luminescence, 90 h | inhibition, % at 24.9 µM | 5,600 tested, 56% active | AID 651744;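 active means mean loss of cell viability signal at or above a set limit, and enough replicates individually reaching it; inconclusive means meets only the mean limit or only the replicate share; inactive means meets neither condition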
Of the large screens only hits and unclear results are named; the others gave an inactive call (follow-up assays come after a bar, where shown).

CO[C@H](CN(C)C(=O)C1CCOCC1)[C@H](C)CN(C(=O)Nc1ccc(F)cc1)[C@@H](C)CO	none (no result: C diff growth)
C[C@H]1CN([C@@H](C)CO)C(=O)c2c(c3ccccc3n2C)-c2ccccc2CO[C@H]1CN(C)C(=O)Cc1ccccc1	none
CS(=O)(=O)Nc1ccc2c(c1)[C@H]1C[C@H](CC(=O)NCc3cccnc3)O[C@@H](CO)[C@H]1O2	none (no result: T cruzi growth-1)
CO[C@H]1CN(C)C(=O)c2cc(NC(=O)Nc3ccc(Cl)cc3)ccc2OC[C@@H](C)NC[C@@H]1C	none
C[C@H]1CN([C@@H](C)CO)C(=O)Cc2cc(NS(=O)(=O)c3ccc(F)cc3)ccc2O[C@H]1CN(C)CC1CC1	none (no result: T cruzi growth-1)
C[C@H]1CCCCO[C@H](CN(C)C(=O)c2ccncc2)[C@@H](C)CN([C@@H](C)CO)C(=O)c2cc(NC(=O)c3ccccc3)ccc2O1	T cruzi growth-1 100 | T cruzi growth-2 inactive | T cruzi growth-3 inactive | NIH3T3 tox inactive | 3T3 cytotox 2 inactive
C[C@H](CO)N1C[C@H](C)[C@H](CN(C)Cc2ccc(C(=O)Nc3ccccc3N)cc2)OCc2cnnn2CCCC1=O	T cruzi growth-1 106.0 | T cruzi growth-2 108.0 | T cruzi growth-3 inactive | NIH3T3 tox inactive | 3T3 cytotox 2 inactive
COc1ccc(C#Cc2cnc3c(c2)C(=O)N([C@H](C)CO)C[C@@H](C)[C@H](CN(C)C(=O)c2ccccc2F)O3)cc1	none
N#C[C@H]1[C@@H](c2ccc(C#CC3(O)CCCC3)cc2)[C@@H](CO)N1C(=O)C1CCC1	none
COc1ccc(S(=O)(=O)N(C)C[C@@H]2OCCCC[C@@H](C)Oc3ccc(NC(=O)Nc4ccc(F)cc4)cc3C(=O)N([C@@H](C)CO)C[C@H]2C)cc1	T cruzi growth-1 111.2 | T cruzi growth-2 107.4 | T cruzi growth-3 inactive | NIH3T3 tox inactive | 3T3 cytotox 2 inactive
COc1ccc(NC(=O)Nc2ccc3c(c2)C(=O)N([C@H](C)CO)C[C@@H](C)[C@@H](CN(C)Cc2ccc(Cl)c(Cl)c2)OCCCC[C@H](C)O3)cc1	T cruzi growth-1 126 | T cruzi growth-2 inactive | T cruzi growth-3 110 | NIH3T3 tox inactive | 3T3 cytotox 2 inactive
C[C@H](CO)N1C[C@H](C)[C@@H](CN(C)S(=O)(=O)c2ccccc2)OCc2ccccc2-c2c(n(C)c3ccccc23)C1=O	none (no result: C diff growth)
Cc1ccc(S(=O)(=O)N[C@H]2C=C[C@@H](CC(=O)NCc3ccc(Cl)c(Cl)c3)O[C@@H]2CO)cc1	none
CCN1[C@@H]2Cn3c(ccc(/C=C/c4ccccc4)c3=O)[C@H]1[C@@H](C(=O)NC1Cc3ccccc3C1)[C@@H]2CO	none (no result: T cruzi growth-1)
O=C(NCC1CCCCC1)[C@H]1[C@H](CO)[C@H]2Cn3c(ccc(C4=CCCC4)c3=O)[C@@H]1N2	none
CC(C)NC(=O)N1[C@H](CO)[C@@H](c2ccc(C#CC3CC3)cc2)[C@@H]1C#N	T cruzi growth-1 inconclusive | T cruzi growth-2 107.0 | T cruzi growth-3 inactive | NIH3T3 tox inactive | 3T3 cytotox 2 inactive
COc1ccc(S(=O)(=O)N(C)C[C@@H]2Oc3cc(-c4ccccc4OC)ccc3S(=O)(=O)N([C@H](C)CO)C[C@@H]2C)cc1	T cruzi growth-1 127 | T cruzi growth-2 110 | T cruzi growth-3 inactive | NIH3T3 tox inactive | 3T3 cytotox 2 63
COc1ccc(S(=O)(=O)Nc2ccc3c(c2)C(=O)N([C@@H](C)CO)C[C@H](C)[C@H](CN(C)S(=O)(=O)c2ccc(F)cc2)OCCCC[C@H](C)O3)cc1	none
Cc1ccc(-c2ccc3c(c2)O[C@@H](CN(C)C(=O)C2CC2)[C@@H](C)CN([C@@H](C)CO)S3(=O)=O)cc1	none (no result: C diff growth)
CCNC(=O)C[C@H]1CC[C@@H]2[C@H](COc3ccc(NC(=O)Cc4ccccc4)cc3C(=O)N2C)O1	none
CCC(=O)N1CC[C@H]2[C@@H]1c1cc(C#Cc3ccccc3OC)ccc1N(C)[C@H]2CO	T cruzi growth-1 99 | T cruzi growth-2 110 | T cruzi growth-3 inactive | NIH3T3 tox inactive | 3T3 cytotox 2 inactive
COc1ccc2c3c(n(C)c2c1)[C@H](CO)N(C(=O)Nc1ccccc1F)CC31CN(C(=O)c2ccccc2F)C1	none (no result: T cruzi growth-1)
C/C=C/c1ccc2c(c1)O[C@H](CN(C)C(=O)Nc1ccc(C(F)(F)F)cc1)[C@H](C)CN([C@@H](C)CO)S2(=O)=O	T cruzi growth-1 inconclusive | T cruzi growth-2 98.9 | T cruzi growth-3 inactive | NIH3T3 tox 45.9 | 3T3 cytotox 2 68.8
C[C@@H]1CN([C@@H](C)CO)C(=O)c2cc(NC(=O)Nc3ccc(F)cc3)ccc2O[C@@H](C)CCCCO[C@@H]1CN(C)S(=O)(=O)c1ccc(F)cc1	Pf Dd2 inh inconclusive
COCC(=O)Nc1ccc2c(c1)[C@@H]1C[C@H](CC(=O)NCCc3ccccc3)O[C@@H](CO)[C@@H]1O2	none
C[C@H]1CCCCO[C@H](CN(C)Cc2ccncc2)[C@@H](C)CN([C@@H](C)CO)C(=O)c2cc(NC(=O)NC3CCCCC3)ccc2O1	none
C[C@H](CO)N1C[C@H](C)[C@H](CN(C)Cc2ccc3c(c2)OCO3)OCCCC[C@H](C)Oc2ccc(NS(=O)(=O)c3ccc(F)cc3)cc2C1=O	T cruzi growth-1 112 (no result: C diff growth) | T cruzi growth-2 110 | T cruzi growth-3 inactive | NIH3T3 tox inactive | 3T3 cytotox 2 59
C[C@H](CO)N1C[C@H](C)[C@H](CN(C)Cc2cncnc2)Oc2ncc(/C=C/c3ccccc3)cc2C1=O	none
Cc1ccc(S(=O)(=O)Nc2ccc3c(c2)C(=O)N([C@H](C)CO)C[C@@H](C)[C@@H](CN(C)CC2CCCCC2)OCCCC[C@H](C)O3)cc1	none
COc1ccccc1NC(=O)N1CC[C@H]2[C@@H]1c1cc(-c3ccc(F)cc3)ccc1N(C)[C@H]2CO	T cruzi growth-1 101 | T cruzi growth-2 106 | T cruzi growth-3 inconclusive | NIH3T3 tox inactive | 3T3 cytotox 2 29
C[C@@H]1CN([C@H](C)CO)C(=O)c2cc(-c3cccc(C#N)c3)cnc2O[C@H]1CN(C)Cc1cccnc1	none (no result: T cruzi growth-1)
C[C@@H]1CN([C@@H](C)CO)C(=O)Cc2cc(NC(=O)CCCN(C)C)ccc2O[C@H]1CN(C)S(=O)(=O)c1ccccc1	none
Cc1ccc(-c2ccc3c(c2)O[C@@H](CN(C)C(=O)C2CCC2)[C@H](C)CN([C@H](C)CO)S3(=O)=O)cc1	none
C[C@H]1CN([C@@H](C)CO)S(=O)(=O)c2ccc(C3=CCCCC3)cc2O[C@H]1CN(C)S(C)(=O)=O	none
C[C@H]1CN([C@@H](C)CO)C(=O)c2cc(C#CC3CCCC3)cnc2O[C@@H]1CN(C)S(=O)(=O)c1cccc(F)c1	T cruzi growth-1 120 | T cruzi growth-2 105 | T cruzi growth-3 inactive | NIH3T3 tox inactive | 3T3 cytotox 2 83
CNC[C@@H]1Oc2ccc(NC(=O)Cc3ccccc3)cc2C(=O)N([C@H](C)CO)C[C@H]1C	none
COc1cccc(C#Cc2cnc3c(c2)C(=O)N([C@H](C)CO)C[C@H](C)[C@@H](CN(C)C(=O)C2CCCCC2)O3)c1	Pf Dd2 inh -87.4, T cruzi growth-1 101.1 | T cruzi growth-2 109.9 | T cruzi growth-3 inactive | NIH3T3 tox inactive | 3T3 cytotox 2 102.7
COCC(=O)N1CC2(C1)CN(C(=O)Cc1ccccc1)[C@@H](CO)c1c2c2ccc(OC)cc2n1C	none (no result: T cruzi growth-1)
COc1ccc(S(=O)(=O)N(C)C[C@@H]2Oc3ccc(NC(=O)C4CCCCC4)cc3C(=O)N([C@H](C)CO)C[C@H]2C)cc1	none

Screens (PubChem)
